Laboratory results: PMC9911399, “Two distinct binding modes provide the RNA-binding protein RbFox with extraordinary sequence specificity”
Residue numbers refer to the chain shown, from its start. Over roughly 16,000 sequences, “ka relative to ugcaugu” has its median near 0.096; the highest 2% begin near 0.35. Only a selection was taken, and the highest values are over-represented in it overall.

T1: RBFOX1 RRM RbFoxmut (Fox-RRM*) (Homo sapiens, UniProt Q9NWB1 109-208, R118D;E147R;N151S;E152T)
T1 sequence: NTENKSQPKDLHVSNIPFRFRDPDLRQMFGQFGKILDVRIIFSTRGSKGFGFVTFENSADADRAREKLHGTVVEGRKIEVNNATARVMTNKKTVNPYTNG

B1: AGGUGCA (DNA:RNA)
RNA: GGGAGACCGGAAUUCAGAUUGUCCAGGUGCAUUAAAUCCCGUCGUAGCCACCA
DNA 1: CAATCTGAATTCCGGTCTCCC
DNA 2: TGGTGGCTACGACGGGATT
B2: GUAUUCU (DNA:RNA)
RNA: B1 RNA with A25G, G26U, G27A, G29U, A31U
DNA 1: CAATCTGAATTCCGGTCTCCC
DNA 2: TGGTGGCTACGACGGGATT
B3: UCCUAGU (DNA:RNA)
RNA: B1 RNA with A25U, G26C, G27C, G29A, C30G, A31U
DNA 1: CAATCTGAATTCCGGTCTCCC
DNA 2: TGGTGGCTACGACGGGATT
B4: UUCUCAG (DNA:RNA)
RNA: B1 RNA with A25U, G26U, G27C, G29C, C30A, A31G
DNA 1: CAATCTGAATTCCGGTCTCCC
DNA 2: TGGTGGCTACGACGGGATT
B5: CGGCGAA (DNA:RNA)
RNA: B1 RNA with A25C, U28C, C30A
DNA 1: CAATCTGAATTCCGGTCTCCC
DNA 2: TGGTGGCTACGACGGGATT
B6: GUUUAAG (DNA:RNA)
RNA: B1 RNA with A25G, G26U, G27U, G29A, C30A, A31G
DNA 1: CAATCTGAATTCCGGTCTCCC
DNA 2: TGGTGGCTACGACGGGATT
B7: UCCCAUG (DNA:RNA)
RNA: GGGAGACCGGAAUUCAGAUUGUCCUCCCAUGUUAAAUCCCGUCGUAGCCACCA
DNA 1: CAATCTGAATTCCGGTCTCCC
DNA 2: TGGTGGCTACGACGGGATT
B8: GUCGUCG (DNA:RNA)
RNA: B7 RNA with U25G, C26U, C28G, A29U, U30C
DNA 1: CAATCTGAATTCCGGTCTCCC
DNA 2: TGGTGGCTACGACGGGATT
B9: GAUGUCG (DNA:RNA)
RNA: B1 RNA with A25G, G26A, G27U, U28G, G29U, A31G
DNA 1: CAATCTGAATTCCGGTCTCCC
DNA 2: TGGTGGCTACGACGGGATT
B10: GGCGAUG (DNA:RNA)
RNA: B7 RNA with U25G, C26G, C28G
DNA 1: CAATCTGAATTCCGGTCTCCC
DNA 2: TGGTGGCTACGACGGGATT
B11: CGUCCCG (DNA:RNA)
RNA: B1 RNA with A25C, G27U, U28C, G29C, A31G
DNA 1: CAATCTGAATTCCGGTCTCCC
DNA 2: TGGTGGCTACGACGGGATT
B12: GGAAUCG (DNA:RNA)
RNA: B1 RNA with A25G, G27A, U28A, G29U, A31G
DNA 1: CAATCTGAATTCCGGTCTCCC
DNA 2: TGGTGGCTACGACGGGATT
B13: GUCGAUG (DNA:RNA)
RNA: B7 RNA with U25G, C26U, C28G
DNA 1: CAATCTGAATTCCGGTCTCCC
DNA 2: TGGTGGCTACGACGGGATT
B14: CGCGUAA (DNA:RNA)
RNA: B1 RNA with A25C, G27C, U28G, G29U, C30A
DNA 1: CAATCTGAATTCCGGTCTCCC
DNA 2: TGGTGGCTACGACGGGATT
B15: AACGAAC (DNA:RNA)
RNA: B7 RNA with U25A, C26A, C28G, U30A, G31C
DNA 1: CAATCTGAATTCCGGTCTCCC
DNA 2: TGGTGGCTACGACGGGATT
B16: UAAUUGU (DNA:RNA)
RNA: B1 RNA with A25U, G26A, G27A, G29U, C30G, A31U
DNA 1: CAATCTGAATTCCGGTCTCCC
DNA 2: TGGTGGCTACGACGGGATT
B17: GGCUGUC (DNA:RNA)
RNA: B1 RNA with A25G, G27C, C30U, A31C
DNA 1: CAATCTGAATTCCGGTCTCCC
DNA 2: TGGTGGCTACGACGGGATT
B18: AUUCUUA (DNA:RNA)
RNA: B1 RNA with G26U, G27U, U28C, G29U, C30U
DNA 1: CAATCTGAATTCCGGTCTCCC
DNA 2: TGGTGGCTACGACGGGATT
B19: CUGCAUA (DNA:RNA)
RNA: B7 RNA with U25C, C26U, C27G, G31A
DNA 1: CAATCTGAATTCCGGTCTCCC
DNA 2: TGGTGGCTACGACGGGATT
B20: UGCAUUU (DNA:RNA)
RNA: B7 RNA with C26G, C28A, A29U, G31U
DNA 1: CAATCTGAATTCCGGTCTCCC
DNA 2: TGGTGGCTACGACGGGATT
B21: UGCAUGU (DNA:RNA)
RNA: B7 RNA with C26G, C28A, A29U, U30G, G31U
DNA 1: CAATCTGAATTCCGGTCTCCC
DNA 2: TGGTGGCTACGACGGGATT
B22: UGCCAUA (DNA:RNA)
RNA: B7 RNA with C26G, G31A
DNA 1: CAATCTGAATTCCGGTCTCCC
DNA 2: TGGTGGCTACGACGGGATT
B23: UGCCAUC (DNA:RNA)
RNA: B7 RNA with C26G, G31C
DNA 1: CAATCTGAATTCCGGTCTCCC
DNA 2: TGGTGGCTACGACGGGATT
B24: CUGCAUG (DNA:RNA)
RNA: B7 RNA with U25C, C26U, C27G
DNA 1: CAATCTGAATTCCGGTCTCCC
DNA 2: TGGTGGCTACGACGGGATT
B25: UGCCAUG (DNA:RNA)
RNA: B7 RNA with C26G
DNA 1: CAATCTGAATTCCGGTCTCCC
DNA 2: TGGTGGCTACGACGGGATT
B26: CCCUGCA (DNA:RNA)
RNA: B1 RNA with A25C, G26C, G27C
DNA 1: CAATCTGAATTCCGGTCTCCC
DNA 2: TGGTGGCTACGACGGGATT
B27: UGCAUAU (DNA:RNA)
RNA: B7 RNA with C26G, C28A, A29U, U30A, G31U
DNA 1: CAATCTGAATTCCGGTCTCCC
DNA 2: TGGTGGCTACGACGGGATT
B28: CGCGCUA (DNA:RNA)
RNA: B1 RNA with A25C, G27C, U28G, G29C, C30U
DNA 1: CAATCTGAATTCCGGTCTCCC
DNA 2: TGGTGGCTACGACGGGATT
B29: AUACCAG (DNA:RNA)
RNA: B7 RNA with U25A, C26U, C27A, A29C, U30A
DNA 1: CAATCTGAATTCCGGTCTCCC
DNA 2: TGGTGGCTACGACGGGATT
B30: CCAGGGG (DNA:RNA)
RNA: B7 RNA with U25C, C27A, C28G, A29G, U30G
DNA 1: CAATCTGAATTCCGGTCTCCC
DNA 2: TGGTGGCTACGACGGGATT
B31: CUUGUUU (DNA:RNA)
RNA: B7 RNA with U25C, C26U, C27U, C28G, A29U, G31U
DNA 1: CAATCTGAATTCCGGTCTCCC
DNA 2: TGGTGGCTACGACGGGATT

target: T1, RBFOX1 RRM RbFoxmut (Fox-RRM*); experiment: EMSA; HiTS-Eq, 1 nM pool, 10 min; buffer printed only for the single-RNA assays: 10 mM Tris pH 7.5, 150 mM NaCl, 3.4 mM EDTA, 0.001% NP-40, 30 C; details: tags: His6 N-terminal (pET28a); label: 5' 32P
How it was run: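 Purified wild-type or mutant RbFox RRM at increasing concentrations was equilibrated with 1 nM of 5′-radiolabelled RNA carrying 7 randomized nucleotides for 10 min in 50 µL. Unbound RNA was separated by 8% native PAGE and sequenced. Relative association constants came from read-count changes of each RNA species compared with the control reaction, normalised to the cognate motif.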

| Binder | binding signal |
| --- | --- |
| B1 | 0.21 KA relative to UGCAUGU |
| B2 | 0.0952 KA relative to UGCAUGU |
| B3 | 0.117 KA relative to UGCAUGU |
| B4 | 0.0887 KA relative to UGCAUGU |
| B5 | 0.0938 KA relative to UGCAUGU |
| B6 | 0.131 KA relative to UGCAUGU |
| B7 | 0.0994 KA relative to UGCAUGU |
| B8 | 0.15 KA relative to UGCAUGU |
| B9 | 0.145 KA relative to UGCAUGU |
| B10 | 0.404 KA relative to UGCAUGU |
| B11 | 0.0717 KA relative to UGCAUGU |
| B12 | 0.387 KA relative to UGCAUGU |
| B13 | 0.141 KA relative to UGCAUGU |
| B14 | 0.114 KA relative to UGCAUGU |
| B15 | 0.0568 KA relative to UGCAUGU |
| B16 | 0.0755 KA relative to UGCAUGU |

| Binder | binding signal |
| --- | --- |
| B17 | 0.211 KA relative to UGCAUGU |
| B18 | 0.13 KA relative to UGCAUGU |
| B19 | 0.144 KA relative to UGCAUGU |
| B20 | 0.137 KA relative to UGCAUGU |
| B21 | 1 KA relative to UGCAUGU |
| B22 | 0.122 KA relative to UGCAUGU |
| B23 | 0.208 KA relative to UGCAUGU |
| B24 | 1.34 KA relative to UGCAUGU |
| B25 | 0.509 KA relative to UGCAUGU |
| B26 | 0.186 KA relative to UGCAUGU |
| B27 | 0.178 KA relative to UGCAUGU |
| B28 | 0.103 KA relative to UGCAUGU |
| B29 | 0.122 KA relative to UGCAUGU |
| B30 | 0.0555 KA relative to UGCAUGU |
| B31 | 0.0932 KA relative to UGCAUGU |
